Structures are written as SMILES.

The first experiment has as its system Mel-DCC-11-R. The experiment can be described thus: cell viability relative to DMSO control (fraction of DMSO control); higher = less cytotoxic, active = 0.8 or less. To be noted: 1 µM; 120 h; vemurafenib co-treatment 0 µM. Here is the method:
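Same 315-drug TargetMol library at 1 µM in duplicate, 120 h, ATPlite luminescence normalised to DMSO controls, on the vemurafenib-resistant subline Mel-DCC-11-R cultured alone or with 8 µM vemurafenib co-treatment (Mel-DCC-11-R + V).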
In the case of `CC(C)Cn1cnc2c(N)nc3ccccc3c21` [Imiquimod], the cell viability is 0.897 (inactive).

For `CC[C@@H](CO)NCCN[C@@H](CC)CO.Cl.Cl` [Ethambutol dihydrochloride], the cell viability was 0.965 (inactive).

As for `O=C(O)CCc1nc2ccccc2[nH]1` [Procodazole], the cell viability is 1.09 (inactive).

As for `CO[C@H]1C(=O)[C@]2(C)[C@@H](OC)C[C@H]3OC[C@@]3(OC(C)=O)[C@H]2[C@H](OC(=O)c2ccccc2)[C@]2(O)C[C@H](OC(=O)[C@H](O)[C@@H](NC(=O)OC(C)(C)C)c3ccccc3)C(C)=C1C2(C)C` [Cabazitaxel], the cell viability was 1.04 (inactive).

`C#C[C@]1(O)CC[C@H]2[C@@H]3CCc4cc(OC5CCCC5)ccc4[C@H]3CC[C@@]21C` [Quinestrol]: the cell viability is 0.953 (inactive).

Consider `Nc1ncn([C@@H]2O[C@H](CO)[C@@H](O)[C@H]2O)c(=O)n1` [Mylosar], for which the cell viability is 0.927 (inactive).

Consider `CN(Cc1cnc2nc(N)nc(N)c2n1)c1ccc(C(=O)N[C@@H](CCC(=O)O)C(=O)O)cc1` [Methotrexate], for which the cell viability was 0.993 (inactive).

Regarding `Cc1[nH]c2ccccc2c1CCNCc1ccc(/C=C/C(=O)NO)cc1` [Panobinostat], the cell viability is 0.0716 (active).

Turning to `C[C@@H]1O[C@@H](OC[C@H]2O[C@@H](Oc3c(-c4ccc(O)c(O)c4)oc4cc(O)cc(O)c4c3=O)[C@H](O)[C@@H](O)[C@@H]2O)[C@H](O)[C@H](O)[C@H]1O` [Rutin], the cell viability is 1.01 (inactive).

Turning to `CN(C)C/C=C/C(=O)Nc1cc2c(Nc3ccc(F)c(Cl)c3)ncnc2cc1O[C@H]1CCOC1` [Afatinib], the cell viability was 1.09 (inactive).

As for `CCNC(=O)[C@@H]1CCCN1C(=O)[C@H](CCCN=C(N)N)NC(=O)[C@H](CC(C)C)NC(=O)[C@@H](CC(C)C)NC(=O)[C@H](Cc1ccc(O)cc1)NC(=O)[C@H](CO)NC(=O)[C@H](Cc1c[nH]c2ccccc12)NC(=O)[C@H](Cc1cnc[nH]1)NC(=O)[C@@H]1CCC(=O)N1` [Leuprorelin Acetate], the cell viability was 0.854 (inactive).

Take `O=c1[nH]c(=O)n(C2CCCO2)cc1F` (stereo not given) [Tegafur]: the cell viability was 0.895 (inactive).

Regarding `CC[C@]1(O)C[C@H]2CN(CCc3c([nH]c4ccccc34)[C@@](C(=O)OC)(c3cc4c(cc3OC)N(C=O)[C@H]3[C@@](O)(C(=O)OC)[C@H](OC(C)=O)[C@]5(CC)C=CCN6CC[C@]43[C@@H]65)C2)C1.O=S(=O)(O)O` [Vincristine sulfate], the cell viability is 0.455 (active).

With `Nc1nc(=O)c2c([nH]1)NC[C@H](CNc1ccc(C(=O)N[C@@H](CCC(=O)[O-])C(=O)[O-])cc1)N2C=O.[Ca+2]` [Calcium Levofolinate], the cell viability was 1.8 (inactive).

Turning to `COc1ccc2c(c1OC)C(=O)O[C@@H]2[C@H]1c2c(cc3c(c2OC)OCO3)CC[NH+]1C.[Cl-]` [Noscapine hydrochloride], the cell viability is 1.04 (inactive).

Take `O=C(c1ccc(F)c(F)c1Nc1ccc(I)cc1F)N1CC(O)([C@@H]2CCCCN2)C1` [Cobimetinib]: the cell viability was 0.309 (active).

For the compound `CC(COc1ccccc1)N(CCCl)Cc1ccccc1.Cl` (stereo not given) [Phenoxybenzamine hydrochloride], the cell viability is 1 (inactive).

For the compound `C.CCN(CC)CCCC(C)Nc1ccnc2cc(Cl)ccc12.O=P(O)(O)O.O=P(O)(O)O` (stereo not given) [Chloroquine diphosphate], the cell viability is 0.913 (inactive).

With `C#CCC(Cc1cnc2nc(N)nc(N)c2n1)c1ccc(C(=O)N[C@@H](CCC(=O)O)C(=O)O)cc1` (stereo not given in full) [Pralatrexate], the cell viability is 0.982 (inactive).

Take `Cc1coc2c1C(=O)C(=O)c1c-2ccc2c(C)cccc12` [Tanshinone I]: the cell viability was 1.03 (inactive).

Still in this experiment, the particulars now being: 1 µM; 120 h; vemurafenib co-treatment 8 µM.
Take `CC(C)Cn1cnc2c(N)nc3ccccc3c21` [Imiquimod]: the cell viability is 1.07 (inactive).

For the compound `CC[C@@H](CO)NCCN[C@@H](CC)CO.Cl.Cl` [Ethambutol dihydrochloride], the cell viability was 1.08 (inactive).

In the case of `O=C(O)CCc1nc2ccccc2[nH]1` [Procodazole], the cell viability was 1 (inactive).

`CO[C@H]1C(=O)[C@]2(C)[C@@H](OC)C[C@H]3OC[C@@]3(OC(C)=O)[C@H]2[C@H](OC(=O)c2ccccc2)[C@]2(O)C[C@H](OC(=O)[C@H](O)[C@@H](NC(=O)OC(C)(C)C)c3ccccc3)C(C)=C1C2(C)C` [Cabazitaxel]: the cell viability is 0.565 (active).

Consider `C#C[C@]1(O)CC[C@H]2[C@@H]3CCc4cc(OC5CCCC5)ccc4[C@H]3CC[C@@]21C` [Quinestrol], for which the cell viability is 1 (inactive).

`Nc1ncn([C@@H]2O[C@H](CO)[C@@H](O)[C@H]2O)c(=O)n1` [Mylosar]: the cell viability is 0.745 (active).

`CN(Cc1cnc2nc(N)nc(N)c2n1)c1ccc(C(=O)N[C@@H](CCC(=O)O)C(=O)O)cc1` [Methotrexate]: the cell viability was 1.14 (inactive).

As to `Cc1[nH]c2ccccc2c1CCNCc1ccc(/C=C/C(=O)NO)cc1` [Panobinostat], the cell viability is 0.0801 (active).

Take `C[C@@H]1O[C@@H](OC[C@H]2O[C@@H](Oc3c(-c4ccc(O)c(O)c4)oc4cc(O)cc(O)c4c3=O)[C@H](O)[C@@H](O)[C@@H]2O)[C@H](O)[C@H](O)[C@H]1O` [Rutin]: the cell viability was 0.929 (inactive).

On to `CN(C)C/C=C/C(=O)Nc1cc2c(Nc3ccc(F)c(Cl)c3)ncnc2cc1O[C@H]1CCOC1` [Afatinib], for which the cell viability is 0.792 (active).

In the case of `CCNC(=O)[C@@H]1CCCN1C(=O)[C@H](CCCN=C(N)N)NC(=O)[C@H](CC(C)C)NC(=O)[C@@H](CC(C)C)NC(=O)[C@H](Cc1ccc(O)cc1)NC(=O)[C@H](CO)NC(=O)[C@H](Cc1c[nH]c2ccccc12)NC(=O)[C@H](Cc1cnc[nH]1)NC(=O)[C@@H]1CCC(=O)N1` [Leuprorelin Acetate], the cell viability is 0.919 (inactive).

As for `O=c1[nH]c(=O)n(C2CCCO2)cc1F` (stereo not given) [Tegafur], the cell viability is 0.865 (inactive).

Consider `CC[C@]1(O)C[C@H]2CN(CCc3c([nH]c4ccccc34)[C@@](C(=O)OC)(c3cc4c(cc3OC)N(C=O)[C@H]3[C@@](O)(C(=O)OC)[C@H](OC(C)=O)[C@]5(CC)C=CCN6CC[C@]43[C@@H]65)C2)C1.O=S(=O)(O)O` [Vincristine sulfate], for which the cell viability was 0.242 (active).

For the compound `Nc1nc(=O)c2c([nH]1)NC[C@H](CNc1ccc(C(=O)N[C@@H](CCC(=O)[O-])C(=O)[O-])cc1)N2C=O.[Ca+2]` [Calcium Levofolinate], the cell viability is 1.27 (inactive).

`COc1ccc2c(c1OC)C(=O)O[C@@H]2[C@H]1c2c(cc3c(c2OC)OCO3)CC[NH+]1C.[Cl-]` [Noscapine hydrochloride]: the cell viability was 1.13 (inactive).

Turning to `O=C(c1ccc(F)c(F)c1Nc1ccc(I)cc1F)N1CC(O)([C@@H]2CCCCN2)C1` [Cobimetinib], the cell viability is 0.302 (active).

As to `CC(COc1ccccc1)N(CCCl)Cc1ccccc1.Cl` (stereo not given) [Phenoxybenzamine hydrochloride], the cell viability was 1.15 (inactive).

Turning to `C.CCN(CC)CCCC(C)Nc1ccnc2cc(Cl)ccc12.O=P(O)(O)O.O=P(O)(O)O` (stereo not given) [Chloroquine diphosphate], the cell viability was 1.1 (inactive).

As for `C#CCC(Cc1cnc2nc(N)nc(N)c2n1)c1ccc(C(=O)N[C@@H](CCC(=O)O)C(=O)O)cc1` (stereo not given in full) [Pralatrexate], the cell viability was 1.09 (inactive).

On to `Cc1coc2c1C(=O)C(=O)c1c-2ccc2c(C)cccc12` [Tanshinone I], for which the cell viability is 0.825 (inactive).

(Values after the supplement of paper PMC12808144.)
